Test systems include SK-MEL-2 melanoma; EKVX NSCLC; SN12C renal; UO-31 renal; TK-10 renal; ACHN renal; CAKI-1 renal; A498 renal; MOLT-4 leukemia; SR leukemia; RPMI-8226 leukemia; OVCAR-5 ovarian; OVCAR-4 ovarian; SK-OV-3 ovarian; IGROV1 ovarian; OVCAR-3 ovarian; HS 578T breast; NCI/ADR-RES ovarian; CCRF-CEM leukemia; OVCAR-8 ovarian.
Common to all, as to test: NCI-60 one-dose screen, 48 h (100 = growth as untreated, 0 = no growth, -100 = all killed)
Holding throughout (details): 10 µM unless noted

Experimental findings from PubChem BioAssay (NCI) are described below.

About 83,000 compounds went through this panel and 20% of them were active in at least one assay; those are over-represented in the sample as a whole.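 Method: cells in 96-well plates; compound added at one concentration; 48 h incubation; percent growth measured; values under 10 scored active.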 A number with no mark means an inactive call. Activity calls are given as the source filed them.

On to `Cc1ccccc1Nc1cc(O)c2c(=O)cc(-c3ccccc3)oc2c1`, for which the growth is 65.7% with SK-MEL-2 melanoma; 35.5% in the assay on EKVX NSCLC; 31.8% in the assay on SN12C renal; 42.3% in the assay on UO-31 renal; 110% with TK-10 renal; 34.5% in the assay with ACHN renal. For the same molecule, the growth was 39% with CAKI-1 renal; 31.3% with A498 renal; 25.8% in the assay on MOLT-4 leukemia; 7.93% (active) in the assay with SR leukemia; 29.7% in the assay on RPMI-8226 leukemia; 89.2% with OVCAR-5 ovarian. In addition, the growth with OVCAR-4 ovarian was 53.1%; in the assay with SK-OV-3 ovarian, 59.3%; in the assay with IGROV1 ovarian, 45.3%; with OVCAR-3 ovarian, -4.27% (active); in the assay with HS 578T breast, 44.7%; in the assay on NCI/ADR-RES ovarian, 4.9% (active).

In the case of `Cc1n[nH]c2ccc(Br)cc2c1=O`, the growth with SK-MEL-2 melanoma is 99.4%; with EKVX NSCLC, 110%; in the assay with SN12C renal it was 106%; in the assay with TK-10 renal, 104%; in the assay with ACHN renal, 100%; in the assay with CAKI-1 renal it was 103%. Besides, the growth in the assay with A498 renal is 83.7%; in the assay on CCRF-CEM leukemia, 89.2%; with MOLT-4 leukemia, 92.8%; in the assay with SR leukemia it was 100%; in the assay with RPMI-8226 leukemia, 98.1%; with OVCAR-8 ovarian, 110%. The growth is 102% in the assay with OVCAR-5 ovarian; 125% in the assay with OVCAR-4 ovarian; 98.6% with SK-OV-3 ovarian; 99.6% with IGROV1 ovarian; 109% with OVCAR-3 ovarian; 101% in the assay with HS 578T breast. In addition, the growth in the assay on NCI/ADR-RES ovarian was 110%.

For `O=S(=O)(NCCNc1nccc(-c2c(-c3cccc(O)c3)nc3occn23)n1)c1ccc(Br)cc1`, the growth was 29.1% in the assay with SK-MEL-2 melanoma; 62.1% with EKVX NSCLC; 35.6% in the assay on SN12C renal; 69.8% with TK-10 renal; 29.8% with ACHN renal; 20.2% in the assay on CAKI-1 renal. Besides, the growth in the assay with A498 renal is 39.7%; in the assay with CCRF-CEM leukemia, 14.6%; with MOLT-4 leukemia it was 10.2%; in the assay with SR leukemia it was 7.33% (active); in the assay with RPMI-8226 leukemia, 29.8%; with OVCAR-8 ovarian it was 31.3%. Also, the growth with OVCAR-5 ovarian was 51%; with OVCAR-4 ovarian it was 36.8%; with SK-OV-3 ovarian, 29.4%; in the assay on IGROV1 ovarian, 4.48% (active); in the assay with OVCAR-3 ovarian, 36%; in the assay on HS 578T breast, 21.8%. Besides, the growth with NCI/ADR-RES ovarian was 99.7%.

Consider `CCN1C(=O)N(CC)C2Nn3c(s/c(=C\c4ccccc4Br)c3=O)=NC21` (stereo not given), for which the growth in the assay with SK-MEL-2 melanoma was 48.5%; in the assay with EKVX NSCLC, 44.4%; with SN12C renal it was 35.4%; with TK-10 renal, 81.5%; in the assay on ACHN renal it was 30.5%; in the assay with CAKI-1 renal it was 21.5%. In addition, the growth is -0.799% (active) in the assay on A498 renal; 15.2% in the assay on CCRF-CEM leukemia; 23.2% in the assay with MOLT-4 leukemia; 15.7% in the assay with SR leukemia; 35.4% in the assay with RPMI-8226 leukemia; 15.4% in the assay with OVCAR-8 ovarian. Further, the growth was 28.9% in the assay on OVCAR-5 ovarian; 47.5% in the assay on OVCAR-4 ovarian; 44.7% in the assay on SK-OV-3 ovarian; 25.7% in the assay on IGROV1 ovarian; -7.24% (active) in the assay on OVCAR-3 ovarian; 11.4% in the assay on HS 578T breast. In the assay with NCI/ADR-RES ovarian, the growth is 5.54% (active).

Regarding `N#Cc1cccc(C2C3=C(COC3=O)N(CCO)c3cc4c(cc32)CCC4)c1` (stereo not given), the growth is 24.5% with SK-MEL-2 melanoma; 41.4% in the assay with EKVX NSCLC; 34.3% in the assay on SN12C renal; 39% in the assay with UO-31 renal; 54.2% in the assay with TK-10 renal; 26% in the assay with ACHN renal. Moreover, the growth was 34.7% in the assay with CAKI-1 renal; -6.54% (active) with A498 renal; 13.5% with MOLT-4 leukemia; 14.8% with SR leukemia; 19.3% in the assay with RPMI-8226 leukemia; 5.25% (active) in the assay with OVCAR-8 ovarian. Also, the growth was 43.5% in the assay with OVCAR-5 ovarian; 32.1% in the assay with SK-OV-3 ovarian; 22.5% in the assay on IGROV1 ovarian; -10.5% (active) in the assay on OVCAR-3 ovarian; 28.2% with HS 578T breast; 2.04% (active) in the assay on NCI/ADR-RES ovarian.

For the molecule `CCCCNc1cc(-c2cn[nH]c2-c2cc(C)cc(OC)c2)nc(-c2cccnc2)n1`, the growth with SK-MEL-2 melanoma is 115%; in the assay with EKVX NSCLC, 88.3%; in the assay on SN12C renal, 95.3%; with UO-31 renal, 62.3%; in the assay on TK-10 renal, 97.2%; in the assay with ACHN renal it was 96.7%. For the same molecule, the growth in the assay on CAKI-1 renal is 66.2%; with A498 renal, 64.4%; in the assay on MOLT-4 leukemia it was 82.6%; with SR leukemia it was 60.1%; in the assay on RPMI-8226 leukemia, 83.1%; with OVCAR-8 ovarian, 80.2%. Further, the growth in the assay with OVCAR-5 ovarian is 85.3%; with OVCAR-4 ovarian, 73.8%; in the assay with SK-OV-3 ovarian it was 97.1%; in the assay on IGROV1 ovarian, 115%; in the assay with OVCAR-3 ovarian it was 98.8%; with HS 578T breast, 97.6%. In addition, the growth with NCI/ADR-RES ovarian is 89.8%.

In the case of `Oc1c(CN2CCC(N3CCCCC3)CC2)cc(Cc2cc(CN3CCC(N4CCCCC4)CC3)c(O)c3ncccc23)c2cccnc12`, the growth in the assay on SK-MEL-2 melanoma is 41.4%; in the assay on EKVX NSCLC, 26%; in the assay on SN12C renal it was 34.2%; in the assay on TK-10 renal it was 33.5%; with ACHN renal it was 13.8%; with CAKI-1 renal it was 25.5%. Also, the growth was 77.7% in the assay on A498 renal; 6.54% (active) with CCRF-CEM leukemia; 6.56% (active) in the assay with MOLT-4 leukemia; 12.1% in the assay on SR leukemia; 25.4% in the assay on RPMI-8226 leukemia; 30.1% in the assay on OVCAR-8 ovarian. For the same molecule, the growth is 42.1% in the assay on OVCAR-5 ovarian; 20.7% in the assay on OVCAR-4 ovarian; 20.5% in the assay with SK-OV-3 ovarian; 22.9% in the assay on IGROV1 ovarian; 11.1% in the assay with OVCAR-3 ovarian; 52.8% in the assay with HS 578T breast. Also, the growth in the assay on NCI/ADR-RES ovarian was 48.4%.

As to `Nc1ncnc2c1N=C(c1ccc3c(c1)OCO3)CC(c1cccc(Nc3ccnc4cc(C(F)(F)F)ccc34)c1)N2` (stereo not given), the growth was 88% in the assay with SK-MEL-2 melanoma; 89.5% with EKVX NSCLC; 75.5% in the assay on SN12C renal; 99% with TK-10 renal; 98.3% in the assay with ACHN renal; 78.4% with CAKI-1 renal. Moreover, the growth in the assay with A498 renal was 74.5%; in the assay on CCRF-CEM leukemia it was 64.8%; with MOLT-4 leukemia, 93.5%; in the assay with SR leukemia, 23.3%; in the assay with RPMI-8226 leukemia, 5.05% (active); with OVCAR-8 ovarian, 67.7%. For the same molecule, the growth with OVCAR-5 ovarian was 108%; in the assay with OVCAR-4 ovarian, 89.2%; with SK-OV-3 ovarian, 80.2%; in the assay with IGROV1 ovarian, 84.2%; in the assay with OVCAR-3 ovarian, 95.1%; in the assay with HS 578T breast, 85.8%. Moreover, in the assay on NCI/ADR-RES ovarian, the growth is 88.3%.
